# According to ChEMBL document CHEMBL3988442, “University of Dundee, Small-Polar-MMV Screening Library” (2021):
# “And” between values parts separate entries of the source, which are not always exact repeats. Equal values may be shown once. For part of these data: Measured potencies and affinities stand elsewhere.
# Experiments:
# Design in all cases: scale not given: direction of the effect not stated beside the values
# [1] = target: Protein translocase subunit SecA (Escherichia coli (strain K12)) (UniProt P10408); experiment: Assay to Identify E. coli SecA ATPase Inhibitors; format: functional; settings: 30 µM
# Sequence of Protein translocase subunit SecA (Escherichia coli (strain K12)) (P10408 whole entry): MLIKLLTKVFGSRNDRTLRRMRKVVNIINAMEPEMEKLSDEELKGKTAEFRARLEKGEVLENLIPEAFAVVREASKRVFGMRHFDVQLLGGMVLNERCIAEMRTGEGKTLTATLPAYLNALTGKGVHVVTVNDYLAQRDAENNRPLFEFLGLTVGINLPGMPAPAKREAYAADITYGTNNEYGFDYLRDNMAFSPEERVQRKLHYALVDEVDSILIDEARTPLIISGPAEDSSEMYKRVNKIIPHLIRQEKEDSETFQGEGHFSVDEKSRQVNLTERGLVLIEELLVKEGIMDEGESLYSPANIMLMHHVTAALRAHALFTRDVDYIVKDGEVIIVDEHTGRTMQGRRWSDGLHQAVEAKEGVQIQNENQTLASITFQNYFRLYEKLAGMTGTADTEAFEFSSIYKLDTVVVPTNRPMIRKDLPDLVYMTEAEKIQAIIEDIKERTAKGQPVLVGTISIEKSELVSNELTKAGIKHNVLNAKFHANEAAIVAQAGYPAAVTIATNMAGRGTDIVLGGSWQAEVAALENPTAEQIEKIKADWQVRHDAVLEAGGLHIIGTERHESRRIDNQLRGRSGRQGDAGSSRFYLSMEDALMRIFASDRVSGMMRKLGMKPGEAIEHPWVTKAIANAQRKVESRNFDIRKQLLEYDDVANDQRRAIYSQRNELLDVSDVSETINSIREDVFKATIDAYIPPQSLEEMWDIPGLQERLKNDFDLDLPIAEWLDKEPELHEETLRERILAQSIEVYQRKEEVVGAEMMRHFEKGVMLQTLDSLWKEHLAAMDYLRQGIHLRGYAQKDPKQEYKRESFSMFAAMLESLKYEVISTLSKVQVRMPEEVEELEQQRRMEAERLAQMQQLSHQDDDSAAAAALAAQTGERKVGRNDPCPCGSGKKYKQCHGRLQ
# [2] = target: T1, Ubiquitin-activating enzyme e1, putative (Leishmania donovani (strain BPK282A1)) (UniProt E9BSI1); experiment: Leishmania donovani Ubiquitin Activating Enzyme (LdE1); format: functional; settings: 30 µM
# T1 sequence (whole entry): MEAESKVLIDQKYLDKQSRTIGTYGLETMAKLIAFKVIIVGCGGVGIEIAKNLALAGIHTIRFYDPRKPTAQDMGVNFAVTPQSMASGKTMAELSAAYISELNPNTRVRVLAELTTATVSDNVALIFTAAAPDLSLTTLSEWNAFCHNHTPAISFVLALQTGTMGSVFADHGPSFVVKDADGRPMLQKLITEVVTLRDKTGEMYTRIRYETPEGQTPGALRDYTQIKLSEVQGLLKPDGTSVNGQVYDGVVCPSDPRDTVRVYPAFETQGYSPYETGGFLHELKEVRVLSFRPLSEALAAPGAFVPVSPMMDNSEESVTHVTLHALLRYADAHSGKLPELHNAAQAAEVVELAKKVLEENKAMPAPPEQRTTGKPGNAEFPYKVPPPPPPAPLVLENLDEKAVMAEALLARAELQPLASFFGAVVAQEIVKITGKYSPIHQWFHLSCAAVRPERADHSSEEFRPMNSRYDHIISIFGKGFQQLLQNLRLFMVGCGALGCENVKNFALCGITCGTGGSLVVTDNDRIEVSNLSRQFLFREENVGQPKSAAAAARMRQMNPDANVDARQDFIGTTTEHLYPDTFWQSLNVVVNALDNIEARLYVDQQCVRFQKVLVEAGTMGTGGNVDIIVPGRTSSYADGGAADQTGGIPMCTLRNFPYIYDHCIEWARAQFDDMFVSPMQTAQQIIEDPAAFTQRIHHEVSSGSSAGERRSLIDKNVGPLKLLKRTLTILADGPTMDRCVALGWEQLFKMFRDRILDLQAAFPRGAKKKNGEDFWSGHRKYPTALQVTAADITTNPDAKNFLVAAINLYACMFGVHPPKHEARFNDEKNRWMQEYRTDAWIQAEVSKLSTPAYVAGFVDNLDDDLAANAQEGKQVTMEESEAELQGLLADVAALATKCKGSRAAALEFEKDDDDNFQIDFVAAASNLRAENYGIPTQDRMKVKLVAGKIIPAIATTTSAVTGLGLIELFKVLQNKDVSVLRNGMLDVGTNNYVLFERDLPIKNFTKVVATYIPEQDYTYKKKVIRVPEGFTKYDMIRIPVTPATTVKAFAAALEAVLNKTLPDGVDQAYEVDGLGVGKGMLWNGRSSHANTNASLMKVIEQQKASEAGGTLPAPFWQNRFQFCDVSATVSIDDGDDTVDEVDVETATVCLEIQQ
# [3] = target: AMP-activated protein kinase, AMPK (Homo sapiens) (UniProt P54646+O43741+P54619+Q9UGJ0+Q9Y478+Q13131+Q9UGI9); experiment: AMP-dependent Kinase enzyme assay. An in vitro enzyme assay that detects ADP turnover that is directly proportional to AMPK activity. This uses naive AMPK that is activated during the assay with MK-8722; format: functional; settings: 30 µM
# [4] = target: Sialic acid-binding Ig-like lectin 9 (Homo sapiens) (UniProt Q9Y336); experiment: Hs-Siglec9 ALPHAscreen SOP 20170721; settings: 10 µM
# Sequence of Sialic acid-binding Ig-like lectin 9 (Homo sapiens) (Q9Y336 whole entry): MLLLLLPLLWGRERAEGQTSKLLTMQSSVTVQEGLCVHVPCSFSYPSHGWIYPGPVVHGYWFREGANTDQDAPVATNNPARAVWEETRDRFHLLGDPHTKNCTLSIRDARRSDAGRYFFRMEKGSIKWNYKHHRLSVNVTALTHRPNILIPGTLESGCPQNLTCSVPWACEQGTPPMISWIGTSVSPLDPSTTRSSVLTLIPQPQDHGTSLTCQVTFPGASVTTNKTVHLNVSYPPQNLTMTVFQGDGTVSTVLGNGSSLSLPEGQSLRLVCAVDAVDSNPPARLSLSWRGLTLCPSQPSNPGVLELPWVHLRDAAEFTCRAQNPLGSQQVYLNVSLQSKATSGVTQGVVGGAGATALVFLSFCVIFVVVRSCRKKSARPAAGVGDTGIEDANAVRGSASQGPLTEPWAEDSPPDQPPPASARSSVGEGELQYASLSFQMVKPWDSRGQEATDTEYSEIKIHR
# Trypanosoma cruzi = experiment: Trypanosoma cruzi phosphomannomutase and mannose-1-phosphate guanylyltransferase assay; format: functional; settings: 10 µM
# [5] = target: T2, Arginase-2, mitochondrial (Homo sapiens) (UniProt P78540); experiment: in vitro enzyme assay to detect the production of urea directly proportional to the activity of Arginase II; format: functional; settings: 33.3 µM; note: in the data most compounds retested in dose-response had high values
# T2 sequence (whole entry): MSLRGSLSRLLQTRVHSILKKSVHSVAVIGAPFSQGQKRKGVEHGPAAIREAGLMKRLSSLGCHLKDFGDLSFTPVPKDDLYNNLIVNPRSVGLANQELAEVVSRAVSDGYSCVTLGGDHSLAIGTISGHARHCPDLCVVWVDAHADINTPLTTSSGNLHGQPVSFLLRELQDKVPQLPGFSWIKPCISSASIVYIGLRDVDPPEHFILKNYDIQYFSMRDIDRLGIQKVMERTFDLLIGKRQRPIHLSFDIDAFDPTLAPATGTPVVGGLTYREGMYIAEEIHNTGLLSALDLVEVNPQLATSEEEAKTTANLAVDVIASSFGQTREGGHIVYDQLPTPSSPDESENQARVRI
# [6] = target: T3, Proteasome subunit beta (Trypanosoma cruzi) (UniProt O96673); experiment: Trypanosoma cruzi proteasome chymotrypsin-like activity (TcProtChymo) assay.; note: in the data most compounds retested in dose-response had high values; format: functional; settings: 9.37 µM
# T3 sequence (whole entry): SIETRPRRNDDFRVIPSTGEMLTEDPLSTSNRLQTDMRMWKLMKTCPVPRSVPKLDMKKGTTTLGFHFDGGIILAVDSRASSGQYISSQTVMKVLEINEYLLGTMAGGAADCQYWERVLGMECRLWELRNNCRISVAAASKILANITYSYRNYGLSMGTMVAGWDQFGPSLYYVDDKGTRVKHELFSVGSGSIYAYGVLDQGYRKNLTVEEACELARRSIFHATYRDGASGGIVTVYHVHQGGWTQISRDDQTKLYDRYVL
# N/A = experiment: Trypanosoma cruzi proteasome luciferase counter-screen; format: functional; settings: 9.37 µM
# Homo sapiens = species: Homo sapiens; experiment: To identify inhibition of the IFN signalling (Jak-Stat) pathway via expression of an eGFP reporter gene under the control of an IFN-stimulated response element (ISRE) containing MxA promoter.; format: functional; settings: 30 µM
# [7] = target: T4, Tyrosyl-tRNA synthetase, putative (Trypanosoma cruzi (strain CL Brener)) (UniProt Q4DSP6); experiment: Trypanosoma cruzi tyrosyl tRNA synthetase (TcYRS) _High Tyrosine SOP; format: functional; settings: 30 µM; note: in the data most compounds retested in dose-response had high values
# T4 sequence (whole entry): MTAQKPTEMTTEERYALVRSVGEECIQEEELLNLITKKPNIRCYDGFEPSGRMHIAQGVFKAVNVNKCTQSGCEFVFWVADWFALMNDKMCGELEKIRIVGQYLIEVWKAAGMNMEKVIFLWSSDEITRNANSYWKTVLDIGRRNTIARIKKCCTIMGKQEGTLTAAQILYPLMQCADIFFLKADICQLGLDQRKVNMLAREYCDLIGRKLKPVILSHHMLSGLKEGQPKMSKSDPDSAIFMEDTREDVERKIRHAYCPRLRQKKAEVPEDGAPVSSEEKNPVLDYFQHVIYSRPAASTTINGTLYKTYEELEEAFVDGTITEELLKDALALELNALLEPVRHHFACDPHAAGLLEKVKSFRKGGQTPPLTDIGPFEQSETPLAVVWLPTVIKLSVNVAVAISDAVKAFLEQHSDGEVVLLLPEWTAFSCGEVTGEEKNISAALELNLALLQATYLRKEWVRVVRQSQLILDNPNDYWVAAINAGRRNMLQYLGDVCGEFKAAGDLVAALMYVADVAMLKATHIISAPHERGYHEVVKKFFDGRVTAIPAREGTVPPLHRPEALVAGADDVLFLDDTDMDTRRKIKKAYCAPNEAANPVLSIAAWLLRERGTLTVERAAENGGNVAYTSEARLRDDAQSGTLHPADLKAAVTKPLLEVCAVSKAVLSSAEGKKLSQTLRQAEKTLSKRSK
# [8] = target: T4, Tyrosyl-tRNA synthetase, putative (Trypanosoma cruzi (strain CL Brener)); experiment: Trypanosoma cruzi tyrosyl tRNA synthetase (TcYRS) SOP; format: functional; settings: 30 µM
# [9] = target: Chromo domain-containing protein 1 (Saccharomyces cerevisiae (strain ATCC 204508 / S288c) (Baker's yeast)) (UniProt P32657); experiment: ScCHD-1 Enzyme Inhibition Assay; format: functional; settings: 30 µM; note: in the data most compounds retested in dose-response had high values
# Sequence of Chromo domain-containing protein 1 (Saccharomyces cerevisiae (strain ATCC 204508 / S288c) (Baker's yeast)) (P32657 whole entry, the tested form may be a part): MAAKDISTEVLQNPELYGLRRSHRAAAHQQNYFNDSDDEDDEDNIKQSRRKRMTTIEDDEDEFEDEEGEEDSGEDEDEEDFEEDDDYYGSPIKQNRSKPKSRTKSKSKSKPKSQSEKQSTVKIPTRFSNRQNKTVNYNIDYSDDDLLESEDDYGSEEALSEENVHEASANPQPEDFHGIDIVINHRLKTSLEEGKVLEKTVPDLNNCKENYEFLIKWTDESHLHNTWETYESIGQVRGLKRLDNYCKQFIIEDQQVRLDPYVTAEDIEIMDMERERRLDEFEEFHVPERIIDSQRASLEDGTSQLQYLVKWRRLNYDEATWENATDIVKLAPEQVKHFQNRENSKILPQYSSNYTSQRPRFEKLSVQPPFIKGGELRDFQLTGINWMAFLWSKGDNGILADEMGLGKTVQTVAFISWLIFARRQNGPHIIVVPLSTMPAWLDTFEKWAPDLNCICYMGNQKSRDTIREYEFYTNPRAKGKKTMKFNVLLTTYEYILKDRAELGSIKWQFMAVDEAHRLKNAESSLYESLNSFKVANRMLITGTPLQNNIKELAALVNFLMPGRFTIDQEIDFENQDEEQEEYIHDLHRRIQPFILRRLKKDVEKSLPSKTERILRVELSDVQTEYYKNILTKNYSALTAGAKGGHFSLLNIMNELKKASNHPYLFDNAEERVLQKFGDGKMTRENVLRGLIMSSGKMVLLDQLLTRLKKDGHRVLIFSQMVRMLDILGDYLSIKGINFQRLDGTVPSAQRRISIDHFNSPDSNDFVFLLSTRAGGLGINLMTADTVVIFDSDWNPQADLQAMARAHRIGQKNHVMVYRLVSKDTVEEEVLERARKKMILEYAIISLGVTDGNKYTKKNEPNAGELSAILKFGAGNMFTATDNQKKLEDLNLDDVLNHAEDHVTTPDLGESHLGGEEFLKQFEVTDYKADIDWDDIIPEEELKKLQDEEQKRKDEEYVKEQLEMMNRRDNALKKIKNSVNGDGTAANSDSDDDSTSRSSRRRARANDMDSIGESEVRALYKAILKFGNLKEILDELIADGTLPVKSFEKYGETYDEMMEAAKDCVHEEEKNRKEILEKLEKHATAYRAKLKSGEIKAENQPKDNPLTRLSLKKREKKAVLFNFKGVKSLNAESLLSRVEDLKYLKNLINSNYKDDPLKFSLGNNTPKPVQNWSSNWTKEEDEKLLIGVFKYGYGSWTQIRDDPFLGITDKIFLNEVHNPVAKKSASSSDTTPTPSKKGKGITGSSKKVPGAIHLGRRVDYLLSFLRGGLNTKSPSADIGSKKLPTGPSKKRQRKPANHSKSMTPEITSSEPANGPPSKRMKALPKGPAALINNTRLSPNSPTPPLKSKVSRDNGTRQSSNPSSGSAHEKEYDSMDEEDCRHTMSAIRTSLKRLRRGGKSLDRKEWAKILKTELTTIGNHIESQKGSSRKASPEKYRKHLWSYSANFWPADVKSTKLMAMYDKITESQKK
Compound,Percent Effect [1],Percent Effect [2],Percent Effect [3],Percent Effect [4],Percent Effect (Trypanosoma cruzi),Percent Effect [5],Percent Effect [6],Percent Effect (N/A),Percent Effect (Homo sapiens),Percent Effect [7],Percent Effect [8],Percent Effect [9]
CCc1nc(COc2ccc(OCc3cnn(C)c3)cc2)no1,-3.52%,13.5%,-5.93%,21.3%,3.86%,4.29%,50.7% (2×) and 48.5%,32% and 28.2%,23.4%,3.7%,19.5%,-9.15%
Cc1ccc(C(=O)Nc2cn[nH]c2)cc1C,0.399%,18.4%,16.7%,3.99%,0.188%,1.15%,53% and 40.4% and 50.9%,27.1% and 25%,5.81%,11.3%,24.4%,-9.31%
CC(Cn1cccn1)NCc1csc(-c2ccccc2F)n1 (stereo not drawn),-1.44%,-5.41%,-14.2%,7.22%,3.87%,-4.41%,90.3% and 88.1% and 85%,59.5% and 61%,13.2%,1.48%,11.1%,-4.62%
Cc1cnn(CC2CN(c3cnc4ccccc4n3)CCO2)c1 (stereo not drawn),-8.32%,15.2%,2.77%,14.7%,12%,-4.56%,38.1% and 39.2% and 44.7%,20.3% and 14.5%,14.6%,4.43%,21.5%,-12.5%
CSC(C)C(=O)NCCCc1cc(N)n(-c2ccccc2)n1 (stereo not drawn),-3.19%,-5.48%,16.9%,-3.4%,-2.15%,-12.3%,74.4% and 84.2% and 83.7%,46.1% and 47.4%,14.8%,-1.07%,0%,-2.72%
Cc1ccc(N(C)C2CCN(C(=O)CCc3ccco3)CC2)nn1,-4.56%,5.41%,12.7%,1.05%,5.66%,0.554%,48.4% and 44.9% and 50.1%,12.6% and 9.51%,8.17%,22.8%,23.2%,3.63%
O=C(N[C@@H]1CN(Cc2ccsc2)[C@@H]2CCCO[C@@H]21)C1CC1,-8.12%,18.7%,-4.7%,2.36%,-0.193%,-57.9%,37.3% and 23.2% and 22.2%,7.24% and 10.5%,-2.14%,4.17%,17.5%,-7.56%
CNC(=O)N1CC[C@@H]2CN(Cc3cccnc3)S(=O)(=O)[C@@H]2CC1,-2.59%,8.11%,4.84%,-4.72%,1.27%,0.319%,11.4% and 31.6% and 11.9%,5.24% and 4.76%,-15.6%,0%,15.4%,0.163%
CCOc1ncccc1NC(=O)c1cc2c(s1)CCC2,1.48%,9.72%,8.31%,7.26%,2.82%,-6.18%,22.1% and 36.7% and 23%,13.8% and 15.3%,9.51%,4.21%,10.3%,63.8%
Cc1noc([C@H]2C[C@H]3OCC[C@H]3N(Cc3ccc4c(c3)OCO4)C2)n1,-1.12%,13.5%,5.01%,-6.24%,-0.88%,6.05%,11.4% and 30.6% and 12.5%,7.96% and 8.15%,-2.22%,5.41%,17.9%,-3.92%
Cc1nc(CN2CCOC(CNc3cccnn3)C2)oc1C (stereo not drawn),-1.3%,0%,-22.1%,-5.8%,0.283%,28.9%,30.6% and 26.7% and 36.4%,11.3% and 10.2%,11.3%,2.46%,-8.64%,-0.197%
Cc1cnn(C2CN(CC(=O)NCc3ccccn3)C2)c1,0.391%,26.3%,-12.2%,-9.97%,7.56%,-4.32%,63.5% and 62% and 58.8%,11.6% and 13.6%,-8.2%,17.2%,25.9%,-5.97%
CC(C)c1cc2c(O)nc(CSCC(=O)O)nc2s1,-4.64%,6.67%,7.73%,3.74%,3.93%,-2.99%,70.5% and 64.5% and 63.5%,32% and 29.1%,1.31%,4.23%,10.3%,-9.79%
O=C(Nc1ccccn1)C1CC(=O)N(Cc2ccccn2)C1 (stereo not drawn),-2.05%,15.8%,1.82%,8.62%,-4.97%,2.37%,26.3% and 37.5% and 33.2%,28% and 30%,-8.07%,3.19%,7.79%,-4%
CC(C1CC1)N(C)C(=O)c1cnc(-c2ccc3c(c2)OCO3)s1 (stereo not drawn),-5.81%,0%,11.9%,0.585%,-3.33%,-1.82%,68.6% and 72.1% and 62.6%,34.7% and 35.5%,12.2%,-2.15%,-2.5%,-10.2%
COc1cc(/C=C/c2ncc(C(=O)O)s2)cc(Cl)c1O,3.12%,13.9%,50.5%,-3.01%,0.923%,4.95%,99.9% and 99% and 99.8%,92.6% and 91.5%,-2.51%,4.17%,15.2%,-33.3%
Cc1cccc(NC(=O)c2sccc2C)n1,-3.25%,23.7%,-0.39%,-12.7%,3.99%,-16.6%,91.2% and 92.2% and 77.2%,69.5% and 70.4%,16.1%,1.06%,13%,-7.3%
NC(=O)c1nc(COc2ccc3c(c2)OCO3)no1,2.5%,9.33%,10%,1.5%,-8.84%,-7.22%,45% and 40.2% and 44%,21.3% and 24%,3.46%,2.12%,10.3%,-8.03%
Cc1noc(NC(=O)c2ccc(OC(F)(F)F)cc2)n1,-1.74%,18.4%,-0.843%,1.75%,2.52%,-4.68%,75.9% and 76.1% and 72%,32.7% and 35.8%,75.7%,15.3%,28.4%,-3.4%
